Source: PubChem (several laboratories)
GDH-TPI counter-1: counter-screen for M. tuberculosis FBA inhibitors: GDH-TPI coupled enzymes; GDH-TPI coupled enzyme counterscreen, NADH absorbance; inhibition, % at 4.8 µM; hit rate 1.2% among 360,000; in the data active = inhibition above about 30%
Mtb FBA inh: inhibits M. tuberculosis FBA enzyme | P9WQA3 | purified M. tuberculosis FBA, fluorescence read-out | inhibition, % at 1 µM | hit rate 2.3% among 360,000 | AID 588726
Target sequence (P9WQA3 whole entry, looked up): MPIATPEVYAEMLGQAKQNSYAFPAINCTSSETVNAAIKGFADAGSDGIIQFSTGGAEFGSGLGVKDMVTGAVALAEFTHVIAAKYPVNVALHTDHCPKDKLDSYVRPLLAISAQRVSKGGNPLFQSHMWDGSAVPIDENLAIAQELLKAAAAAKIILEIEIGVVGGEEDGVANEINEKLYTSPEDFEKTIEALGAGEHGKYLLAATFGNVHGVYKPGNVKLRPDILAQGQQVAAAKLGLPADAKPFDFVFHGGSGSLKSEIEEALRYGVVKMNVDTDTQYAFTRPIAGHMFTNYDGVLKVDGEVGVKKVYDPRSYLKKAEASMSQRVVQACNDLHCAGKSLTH
3CLpro inhibitor: SARS-CoV 3CLpro protease inhibition; recombinant SARS-CoV 3CLpro, quenched FRET peptide cleavage; AID 1706; inhibition, % at 6 µM; hit rate 0.14% among 290,000; P0C6X7; in the data active = inhibition above about 12%
PrPC TRFRET: reduces human prion protein on the cell surface; inhibition, % at 13.8 µM; AID 720596; P04156; cell surface PrPC, TR-FRET read-out; hit rate 0.43% among 370,000; in the data active = inhibition above about 24%
Vc quorum ag-1: quorum light induction in luxS cqsA deficient V. cholerae. activation, % at 18.7 µM. hit rate 0.16% among 350,000. V. cholerae BH1578 lux reporter, luminescence, 6 h. AID 588436; in the data active = activation mostly above about 9.7%, no sharp cut-off
Vc quorum ag-2: induces V. cholerae light production without autoinducers | V. cholerae BH1578 lux reporter, luminescence, 6 h | shares compounds with Vc quorum ag-1 | AID 602243 | 620 tested, under 10 active | activation, % at 50 µM; call rule not given here
Mtb FBA confirm: confirmation of M. tuberculosis fructose-bisphosphate aldolase inhibitors. shares compounds with Mtb FBA inh. purified M. tuberculosis FBA, fluorescence read-out. inhibition, % at 1 µM. hit rate 78% among 5,600. AID 651616
GDH-TPI counter-2: inhibits GDH-TPI coupling enzymes, flagging Mtb FBA hits | shares compounds with Mtb FBA inh | GDH-TPI coupled enzyme counterscreen, fluorescence | inhibition, % at 1 µM | hit rate 81% among 5,600 | AID 652141; in the data active = inhibition above about 10%
Large screens that a line does not name were inactive (follow-up assays come after a bar, where shown). Most compounds without a hit are left out; they make up all but 3.9% or so of the library. Cut-off read from the data, not from the text of the source, unless noted: active = inhibition above about 27%; inactive = the rest.

COc1ccc(-c2coc3cc(O)ccc3c2=O)cc1OC	none
CSc1nc(N)c2c3c(sc2n1)CN(C)CC3	Mtb FBA inh 39 | Mtb FBA confirm 48 | GDH-TPI counter-2 34
COc1cccc(N2CCN(S(=O)(=O)c3ccc(-c4coc(C)n4)cc3)CC2)c1	none
CCOc1c2ccc(C(=O)NCCc3ccc(C)cc3)cc2nn1CC	Mtb FBA inh 51 | Mtb FBA confirm 121 | GDH-TPI counter-2 105
COc1cc(OC)c(Cl)cc1N	Mtb FBA inh 45 | Mtb FBA confirm 67 | GDH-TPI counter-2 51
O=c1[nH]c2ccc(Cl)cc2c(O)c1Cc1ccccc1	Mtb FBA inh 35 | Mtb FBA confirm active | GDH-TPI counter-2 193
COc1ccc(C(=O)c2oc3ccc(OC)cc3c2N)cc1	none
CCCOc1ccc(-c2nc(C#N)c(N3CCN(CC)CC3)o2)cc1	Mtb FBA inh 44.5 | Vc quorum ag-2 inactive | Mtb FBA confirm active | GDH-TPI counter-2 active
COc1ccc2c(O)c(-c3c(C)cc(C)cc3C)c(=O)[nH]c2c1	Mtb FBA inh 46.4 (no result: 3CLpro inhibitor) | Mtb FBA confirm inactive | GDH-TPI counter-2 inactive
CCOC(=O)c1cc(C#N)c(SCC(=O)O)[nH]c1=O	Mtb FBA inh 43 | Mtb FBA confirm 32 | GDH-TPI counter-2 22
O=C(O)c1cccc(S(=O)(=O)Nc2ccc3c(c2)CCC3)c1	none
COc1cccc2[nH]c(C(=O)NCc3ccccc3)cc12	Mtb FBA inh 68 | Mtb FBA confirm 74 | GDH-TPI counter-2 73
COc1cc2cc(C(c3nnnn3Cc3ccc(F)cc3)N3CCCCCC3)c(=O)[nH]c2cc1OC (stereo unspecified)	Mtb FBA inh 49 (no result: PrPC TRFRET) | Mtb FBA confirm inactive | GDH-TPI counter-2 inactive
CC1(NC(=O)CCc2nc3ccccc3c(=O)[nH]2)CCS(=O)(=O)C1 (stereo unspecified)	none
CCOC(=O)Cn1c(-c2ccccn2)nc2ccccc21	Mtb FBA inh 35 | Mtb FBA confirm 91 | GDH-TPI counter-2 79
c1ccc2cc3[nH]c(CN4CCOCC4)nc3cc2c1	Mtb FBA inh 103 | Mtb FBA confirm inactive | GDH-TPI counter-2 inactive
O=C(Oc1ccc(-c2nnco2)cc1)c1cc(S(=O)(=O)N2CCOCC2)ccc1F	none (no result: 3CLpro inhibitor)
Nc1c(C(=O)C2CC2)sc2nc(-c3cccs3)cc(C(F)(F)F)c12	Mtb FBA inh 57 | Mtb FBA confirm 44 | GDH-TPI counter-2 30
Cc1c(CC(=O)O)c(=O)oc2cc(OCc3ccc(Br)cc3)ccc12	Mtb FBA inh 86 | Mtb FBA confirm 139 | GDH-TPI counter-2 122
Cc1cc(C)n2nc(SC(C)C(=O)NC3CCCCC3C)nc2n1 (stereo unspecified)	none (no result: 3CLpro inhibitor)
CC(C)(C)CC(=O)Nc1nnc(C(F)(F)F)s1	none
Cc1cc2nc(-c3ccc(SCc4ccc(C(=O)O)cc4)nc3)[nH]c2cc1C	Mtb FBA inh 58 | Mtb FBA confirm inactive | GDH-TPI counter-2 inactive
Cc1cc2[nH]c(=O)cc(-c3ccccc3)n2n1	Mtb FBA inh 34 | Mtb FBA confirm 153 | GDH-TPI counter-2 120
Cc1nn(-c2ccccn2)c2nc(-c3cccs3)cc(C(=O)N3CCOCC3)c12	GDH-TPI counter-1 31.1, Mtb FBA inh 104.7 | Mtb FBA confirm 58.9 | GDH-TPI counter-2 58.7
O=c1nc(N/N=C/c2c[nH]c3ccccc23)cn[nH]1	none
COC(=O)N1CCCCC1c1cc(C(=O)Nc2cccc3c2CCCC3)no1 (stereo unspecified)	none (no result: 3CLpro inhibitor)
COc1cccc(-n2cnc3scc(-c4cccs4)c3c2=O)c1	none
O=C(Nc1ccccc1OC(F)F)c1ccc(S(=O)(=O)N2CCOCC2)cc1	none
Cc1cc(OCc2nn[nH]n2)c2c(C)c(Cc3ccccc3)c(=O)oc2c1	Mtb FBA inh 104.8 | Mtb FBA confirm 66.1 | GDH-TPI counter-2 58.2
N#Cc1c(NC(=O)COC(=O)c2ccc(S(=O)(=O)N3CCCC3)cc2)sc2c1CCCCC2	none
COc1ccc(N2C(=O)c3ccccc3NC2c2ccc(OC)c(CSc3ccccn3)c2)cc1 (stereo unspecified)	none
CCN(CC)CCNc1ncnc2c1[nH]c1ccc(OC)cc12	none (no result: GDH-TPI counter-1, Mtb FBA inh, PrPC TRFRET, Vc quorum ag-1)
Cc1c(SCCO)c(=O)[nH]c2cc3c(cc12)OCO3	Mtb FBA inh 35 | Mtb FBA confirm 127 | GDH-TPI counter-2 120
CCn1c(=O)c2[nH]c(SC)nc2n(CC)c1=O	none (no result: 3CLpro inhibitor)
O=C(CCc1ccccc1)Nc1ccccc1	none
NS(=O)(=O)c1ccc(N2CCN(C(=O)c3ccco3)CC2)nc1	none (no result: 3CLpro inhibitor)
Nc1c(C(=O)NCc2ccccc2)c2nc3ccccc3nc2n1-c1ccc2c(c1)OCO2	none
Cc1c(Cc2ccccc2)c(=O)oc2c(C)c(OCc3nn[nH]n3)ccc12	Mtb FBA inh 65.9 | Mtb FBA confirm active | GDH-TPI counter-2 active
CCC(Oc1ccccc1)C(=O)Nc1ccc(-c2nnc(-c3ccco3)o2)cc1 (stereo unspecified)	Mtb FBA inh 42.8, Vc quorum ag-1 16.7 | Vc quorum ag-2 inactive | Mtb FBA confirm inactive | GDH-TPI counter-2 inactive
Cn1cnc(S(=O)(=O)Nc2ccccc2C(=O)NCC2CC2)c1	Mtb FBA inh 29 | Mtb FBA confirm 82 | GDH-TPI counter-2 64
CC1(C(=O)N(CC(=O)NC2CCCC2)Cc2ccc(Cl)cc2)CC(=O)N=C2C=CC=CN21 (stereo unspecified)	Mtb FBA inh 89.2 | Mtb FBA confirm active | GDH-TPI counter-2 active
Cc1ccc(CNc2oc(-c3ccco3)nc2C#N)cc1	Mtb FBA inh 54 | Mtb FBA confirm inactive | GDH-TPI counter-2 inactive
CC(OC(=O)c1ccccc1NCc1ccco1)C(=O)Nc1ncc(Cl)cc1Cl (stereo unspecified)	Mtb FBA inh 56.8 | Mtb FBA confirm inactive | GDH-TPI counter-2 inactive
O=C(Cn1nnc2ccccc21)c1ccc([N+](=O)[O-])cc1	none
Cn1cc(/C=N/NC(=O)c2cc3cc(Br)ccc3o2)c2ccccc21	none
CN1CN(C)c2cccc3cccc1c23	Mtb FBA inh 97.9 | Mtb FBA confirm 47.7 | GDH-TPI counter-2 39.8
CC(Oc1ccccc1)c1ccnc2nc(/N=C/N(C)C)nn12 (stereo unspecified)	none
CS(=O)(=O)c1ccc2nc(NC(=O)c3ccc(Cl)cc3)sc2c1	none
